Compound activity: PubChem BioAssay, National Center for Advancing Translational Sciences (NCATS)
Most compounds without a hit are left out; they make up all but 8.3% or so of the library.
RORg inh: blocks mouse ROR gamma transcriptional activity | 5.4% of 310,000 active | P51450 | Potency, µM (titrated, usually from 53.6 µM), without a hit: at the top dose activity change, negative = inhibition, most hits filed as inhibitors | Drosophila S2 Gal4-RORgamma UAS-luciferase reporter, 20 h; also: potency is read from the fitted curve at half-maximal effect; % is scaled to controls: 0 for no effect and ±100 for the full control effect; nearly all actives have a fitted effect of over 60% in size
Target sequence (P51450 whole entry, looked up, the tested form may be a part): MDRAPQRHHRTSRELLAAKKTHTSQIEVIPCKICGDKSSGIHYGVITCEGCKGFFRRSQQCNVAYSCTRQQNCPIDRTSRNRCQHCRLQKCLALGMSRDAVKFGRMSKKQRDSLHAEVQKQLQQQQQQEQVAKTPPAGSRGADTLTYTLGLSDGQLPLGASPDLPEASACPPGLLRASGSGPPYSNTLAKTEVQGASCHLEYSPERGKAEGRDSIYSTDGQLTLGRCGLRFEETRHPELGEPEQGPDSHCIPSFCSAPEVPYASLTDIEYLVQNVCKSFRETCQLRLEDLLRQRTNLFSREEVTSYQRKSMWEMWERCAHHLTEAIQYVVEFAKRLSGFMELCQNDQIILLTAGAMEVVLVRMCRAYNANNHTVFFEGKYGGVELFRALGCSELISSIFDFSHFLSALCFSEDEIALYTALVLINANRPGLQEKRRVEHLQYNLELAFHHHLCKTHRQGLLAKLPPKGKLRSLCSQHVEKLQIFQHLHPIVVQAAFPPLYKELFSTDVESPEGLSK
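In this cell-based reporter format, copper sulfate (700 uM final) drives Gal4–ROR gamma fusion expression from a metallothionein promoter in Drosophila Schneider cells; compounds preincubated 1 hr, reporter read after 20 hr at ambient temperature.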
Giardia killer: Giardia lamblia killing. Giardia lamblia trophozoite viability. activity change, % at 7.66 µM, hits read low. 0.15% of 340,000 active. AID 540267; in the data active = activity change below about -80%; inconclusive = between about -30% and that limit;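 also: parasites exposed to compound for two days anaerobically before the ATP read; % is scaled to controls: 0 for no effect and ±100 for the full control effect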
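ATP-content bioluminescence gauges trophozoite survival. Cells (100/well) receive compound and incubate anaerobically for 48 hrs at 37 deg C; detection reagent follows for 15-30 min at room temperature.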
Gal4-VP16 FLuc: Gal4-VP16 reporter inhibition counter-screen. Drosophila S2 Gal4-VP16 UAS-luciferase, luminescence, 20 h. Potency, µM (titrated, usually from 53.6 µM), for inactives: at the top dose activity, negative = inhibition, actives largely listed as inhibitors. 3.5% of 310,000 active;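 also: Gal4-VP16 expression switched on by copper sulfate through the metallothionein promoter; potency is read from the fitted curve at half-maximal effect; % is scaled to controls: 0 for no effect and ±100 for the full control effect; nearly all actives have a fitted effect of over 50% in size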
BCR signal inh: chronic active BCR signaling inhibition | Potency, µM (series often up to 46.1 µM), without a hit: at the highest dose activity change, negative = inhibition, actives largely listed as inhibitors | 0.05% of 340,000 active | ABC-DLBCL IkBa-CBG/CBR reporter, luminescence ratio, 4 h; active = well fitted inhibition curve with a large enough effect in the signal ratio, with a control signal flat, not every such curve was filed as active; inconclusive = small, poorly fitted or top-dose-only effect, or effect the other way, or a change in a side signal; the % refers to the signal ratio;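 also: potency is read from the fitted curve at half-maximal effect; plate controls were basal doxycycline-induced cells for no effect and cells given 10 µM MG132 for full effect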
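Cell line TMD8 (human ABC DLBCL), stably expressing tet-inducible CBG68-IkBa fusion and CBR; IMDM/0.5% FBS; cpd up to 46 uM; dox induction, 4 h, 37C/5% CO2; dual luminescence; green/red ratio; MG132 control.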
SW480 rereplic: DNA re-replication induction in SW480 cells; SW480 DNA re-replication, Hoechst DNA content imaging, 48 h; Potency, µM (top dose mostly 46.1 µM), for the others: at the top dose re-replication activation, hits mostly activators; 1.8% of 340,000 active; also: potency is read from the fitted curve at half-maximal effect; % of control where 0% means no effect; nearly all actives have a fitted effect of over 55% in size
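250 cells/well; 23 nL cpd via pin tool; 48 hr, 37 C, 5% CO2; Hoechst 40 min; imager read of total nuclear intensity, ex 405/em 500-530 nm.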
MCF10A rereplic: DNA re-replication induction in MCF 10a cells; MCF 10A DNA re-replication, Hoechst nuclear intensity, 48 h; Potency, µM (series often up to 46.1 µM), for inactives: at the highest dose activity, positive = re-replication, most hits filed as activators; 2.9% of 350,000 active; AID 624296; also: potency is read from the fitted curve at half-maximal effect; % of control where 0% means no effect; nearly all actives have a fitted effect of over 50% in size
Starred values were filed as active, the others as inactive; ? = inconclusive; / = no result shown; [ ] = another dose, or the depositor's remark. Unless noted, calls follow the shape of the dose curve; as a rule, active = well fitted curve in the direction sought with a large enough effect; inconclusive = small, poorly fitted or top-dose-only effect, or another doubt; inactive = no such curve, though single readings can be large; an effect the other way counts as inactive or inconclusive.

SMILES	RORg inh	Giardia killer	Gal4-VP16 FLuc	BCR signal inh	SW480 rereplic	MCF10A rereplic
CCCCn1c(SCC(=O)NC(=O)Cc2ccccc2)nc2ccccc2c1=O	/	-12	/	0%	?	4%
CN(C)c1ccc(C(=O)Nc2nnc(C3=COCCO3)o2)cc1	1.6µM*	-7	2.8µM*	?	-6%	-1%
CCCCOC(=O)c1ccc(NC(=O)c2cc(Cl)c(Cl)cc2C(=O)O)cc1	19%	1	5%	-13%	-5%	1%
CCc1cccc(C)c1NC(=S)NCc1ccccc1	3.5µM*	31	32µM*	?	4%	0%
CCCCc1ccc(NC(=O)CSCc2cc(=O)[nH][nH]2)cc1	4%	-11	-1%	?	-3%	13µM*
CCOc1ccccc1NC(=O)CSC1=C(C#N)C(c2ccco2)C(C(=O)Nc2nc3ccccc3s2)=C(C)N1 (centres undefined)	1%	-7	-12%	7%	3.7µM*	?
O=C(Nc1cccc(S(=O)(=O)N2CCCCC2)c1)Nc1ccc(Cl)cc1Cl	7%[10 µM]	-24	?	0%	?	7.3µM*
O=C(Nc1ccc(F)c(Cl)c1)C1CCCC1	/	17	/	/	5.8µM*	?
COc1cc(OC)c(C(=O)Nc2cc(Cl)ccc2-n2cncn2)cc1OC	/	4	/	5%	5.2µM*	-16%
CCc1ccc(NC(=S)N2CCN(S(=O)(=O)c3ccccc3)CC2)cc1	18µM*	8	?	0%	-10%	0%
CCOC(=O)c1ccc2nc(Nc3nc4ccc(F)cc4s3)sc2c1	0.79µM*	-5	-18%	?	1%	10µM*
CC(=O)Nc1nc2ccccc2n1Cc1ccccc1Cl	0.89µM*	2	2.2µM*	-1%	4%	?
C/C(=N\NC(=O)c1cc(C)nc2ccccc12)c1ccco1	-26%	4	4%	?	-7%	1%
COc1ccc(/C=C(\C#N)C(=O)Nc2cc(C)c(Cl)cc2OC)cc1O	-20%	8	-7%	0%	10µM*	?
Cc1ccc2nc(-c3cccc(-c4nc5ccc(C)cc5o4)n3)oc2c1	/	8	/	/	/	/
O=C(O)c1ccccc1C(=O)c1cccc2c(Br)cccc12	/	-4	/	/	4%	10%
CCOC(=O)N1CCN(S(=O)(=O)c2ccc(C(=O)Nc3nc4ccc(F)cc4s3)cc2)CC1	-14%	13	7%	?	7%	16µM*
O=C(CSc1nc2ccc(Nc3nc(N4CCOCC4)nc(N4CCOCC4)n3)cc2s1)Nc1ccccc1Cl	?	3	?	0%	?	18µM*
Cc1ccc(NC(=O)CSc2nc(-c3ccco3)cc(C(F)(F)F)n2)cc1C	?	0	-9%	-1%	2.6µM*	1.2µM*
CN(c1nc2ccccc2[nH]c1=O)C1CCCCC1	-8%	0	-11%	?	3%	?
COc1ccc2[nH]c(C)c(CCNC(=S)Nc3cccc(C)c3C)c2c1	7.1µM*	-1	?	0%	4%	1%
COc1ccc(-c2cc(C(=O)N(C)Cc3cccc(OC)c3OC)c3ccccc3n2)cc1OC	15%	9	-5%	?	-1%	-6%
CCCn1nnnc1SCC(=O)NCc1cccs1	0%[10 µM]	7	6%	10%	1%	?
O=C(O)/C(=C\c1ccco1)NC(=O)c1ccccc1	-7%[10 µM]	-8	7%	3%	-122%	-9%
COC(=O)c1ccc2nc(Nc3nc4c(F)cc(F)cc4s3)sc2c1	0.32µM*	-23	1.1µM*	?	0.23µM*	2.3µM*
SMILES	RORg inh	Giardia killer	Gal4-VP16 FLuc	BCR signal inh	SW480 rereplic	MCF10A rereplic
O=C(CCNC(=O)c1ccccc1Cl)Nc1nc2ccccc2[nH]1	/	-12	/	7%	0%	2%
COCCOC1CCN(C(=O)C2CCC(=O)N(CCc3ccc(OC)cc3)C2)CC1 (centres undefined)	1%	?	4%	?	?	2%
CC(C)OC(=O)c1cccc(C(=O)Nc2cccc(NC(=O)c3cccc(C(=O)OC(C)C)n3)n2)n1	5%	-4	2%	?	-10%	1%
OCC1OC(n2cnc3c(Cl)ncnc32)C(O)C1O (centres undefined)	-12%	/	1%	/	/	/
O=C(CSc1nc2ccccc2s1)N/N=C/c1cc([N+](=O)[O-])ccc1O	5µM*	6	?	?	?	1%
Cc1cc(C)c(NC(=S)N(CCN(C)C)C(C)c2cccnc2)c(C)c1 (centres undefined)	-43%	-15	-2%[10 µM]	-5%	-4%	1%
Cc1ccc(-c2cn(-c3ccccc3)c(SCC(=O)NC3CCS(=O)(=O)C3)n2)cc1C (centres undefined)	13µM*	6	?	?	2%	15%
CC(C)(C)OC(=O)N/N=C/c1cc(N=Nc2ccccc2)ccc1O	4µM*	-1	5.6µM*	-1%	-4%	?
CSc1cccc(NC(=S)NCCCN2CCN(c3ccc(F)cc3)CC2)c1	6.3µM*	5	?	0%	-4%	6%
CC(C)C(=O)Nc1cc(C(F)(F)F)ccc1N1CCOCC1	37%	-1	1%	2%	2%	-6%
O=C(NCCCO)c1ccc(CSc2nc3ccccc3c(=O)[nH]2)cc1	17%	4	4%	?	16%	?
CSc1nc(-c2ccco2)cc(C(F)(F)F)c1C#N	-26%	10	-4%	20%	-2%	-7%
O=C(CSCc1ccccc1Cl)Nc1ccc(C(=O)O)cc1	5%	25	15%	?	-3%	0%
COc1cc(CNC(C)(C)CO)cc(Br)c1OCc1ccc(Cl)cc1	-37%	-8	-3%	-2%	?	?
C[C@H](CO)N1C[C@H](C)[C@@H](CN(C)Cc2ccncc2)Oc2c(NC(=O)C3CC3)cccc2C1=O	/	-1	/	3%	-7%	-5%
O=C(CC(=O)c1ccccc1)CS(=O)(=O)c1ccccc1	/	-15	/	/	5%	?
C=C(C)Cn1c(CCn2c3ccccc3c3ccccc32)n[nH]c1=S	?	-9	1µM*	3%	-59%	?
CN1N/C(=C\c2ccccc2)N=C2C(=O)N(C)C(=O)N=C21	/	-105*	/	/	/	/
